# The supplement of paper PMC4466236
# Over roughly 33,000 sequences, “E-score (dimensionless, -0.5 to 0.5)” has its median near -0.058; the highest 2% begin near 0.35. What follows is part of a selection rich in the highest values, with near analogues and random picks from the rest.
# Test system: MvaT
# Test: PBM 8-mer E-score (mean of HK and ME arrays) (E-score (dimensionless, -0.5 to 0.5)); higher = stronger relative binding preference
# Summary of the method: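 Reported values are rank-based E-scores, taken as the mean of two universal arrays and parsed with a custom script. Each 8-mer score falls between -0.5 and 0.5. The arrays, ME and HK, were double-stranded 60-mers with a constant 25-mer primer region and a variable 35-mer region covering all 8-mers. They were probed, by an earlier protocol, with full-length P. aeruginosa MvaT carrying an N-terminal glutathione S-transferase fusion.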
row,Sequence,PBM 8-mer E-score
1,CCTCAACC,-0.226
2,TCGAATCA,-0.0287
3,CGAATAAG,0.122
4,AACATACA,0.36
5,ACTTTTTA,0.309
6,AAATTAGT,0.281
7,GATCGTGA,-0.153
8,ACTTATCA,0.196
9,AGGTCGCG,-0.202
10,ATTATAAG,0.432
11,ACAATTAC,0.319
12,ATGAAACA,0.181
13,ATTAAAGA,0.264
14,GATTTTTA,0.133
15,TAAATAAA,0.421
16,GTGTTAAA,0.177
17,ACATAATC,0.222
18,GATAATCC,0.175
19,CACATATG,0.196
20,GCACATTA,0.19
21,GATTTAGC,0.024
22,CAGGCAGG,-0.314
23,GGATTAAA,0.232
24,CTAATAGC,0.0517
25,GCTCACAC,-0.19

row,Sequence,PBM 8-mer E-score
1,CACATTAA,0.305
2,CTAAGTTA,0.352
3,AAAATCAA,0.18
4,ATGCGGTA,-0.111
5,AATATGAT,0.345
6,GCCTAGCC,-0.187
7,AATTACAA,0.367
8,AGCTGCAC,-0.122
9,CTGATATA,0.358
10,GTCTGAGA,-0.139
11,TTAAACAA,0.321
12,AATGTTTG,0.212
13,ATTATTGC,0.292
14,AAGGTGGG,-0.155
15,GTATACGA,0.184
16,AATAAGTG,0.254
17,AGATACCC,-0.0322
18,CATTTTTA,0.242
19,CTTAATTC,0.281
20,ATGGAGTA,0.0119
21,AATATGAC,0.183
22,AGTTAATC,0.169
23,CAAAAATC,0.0508
24,GAAAGGGC,-0.199
25,ATACTATA,0.377

row,Sequence,PBM 8-mer E-score
1,CCTAACCG,-0.115
2,AATTAGTC,0.282
3,AAGTATTC,0.161
4,ACATTACC,0.113
5,CAGGTGTC,-0.277
6,ACAAATAA,0.38
7,ACCCAATC,-0.0955
8,ATTTAACG,0.255
9,CAATTCAC,0.0398
10,GATATATA,0.469
11,CTATAACA,0.297
12,CTCCCTAA,-0.204
13,CGATACCC,-0.141
14,ATTATTCC,0.341
15,TGTTATAA,0.437
16,TGTTTAAA,0.387
17,AGTATTTA,0.33
18,GAGTATAA,0.273
19,ACGGATAT,0.113
20,CTGATAGC,-0.222
21,ACAAAATA,0.39
22,GAGCAGGC,-0.379
23,CCAATTCA,-0.0716
24,CCTGCTCG,-0.298
25,CGTTTAAA,0.317

row,Sequence,PBM 8-mer E-score
1,ACAAATAT,0.405
2,ATATATGA,0.439
3,GAGGAAAC,-0.144
4,TTGTTAAA,0.346
5,CCAACCGA,-0.0134
6,ATTTATCG,0.291
7,CTATTAAC,0.315
8,CAATAATA,0.418
9,AATAAATG,0.33
10,CCTATAAC,0.186
11,GATATAAC,0.372
12,GAACTTAA,0.263
13,ACGGGGAT,-0.00987
14,AATATGTG,0.368
15,AATTTATG,0.273
16,CCATACGC,-0.202
17,CACATATA,0.405
18,ATAAAGAT,0.333
19,GCTATAAA,0.217
20,ATTTGGAA,0.0956
21,AGTATAAG,0.272
22,ACATTAAG,0.265
23,AGTTCTGA,0.144
24,AAGTACTT,0.41
